Reference: PubChem BioAssay (NCATS)
Records with an inconclusive call do not appear. Active and inactive are the calls of the source. Unless noted, calls come from the whole dose curve; as a rule, active = well fitted curve in either direction with a large enough effect (not every such curve was filed as active); inconclusive = small, poorly fitted or top-dose-only effect, or another doubt; inactive = flat fitted curve, though single readings scatter.

Experiments:
[1] = molecular target: Lysosomal acid glucosylceramidase (Homo sapiens) (UniProt P04062); assay: Glucocerebrosidase-p2 (AID 348; in the data active = potency below about 10 µM; note: potency is the fitted concentration of half-maximal effect); conditions: purified GBA, blue fluorogenic substrate, 40 min
Outline: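 Compounds titrated from 0.6 nM upwards against 0.2 nM enzyme in pH 5.9 citric acid/KH2PO4, taurocholate, tween-20; blue fluorogenic substrate 80 uM, 40 min room temperature, stopped and read Ex 365/Em 440 for AC50.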

[2] = AP1 Signaling Pathway (AID 357); conditions: ME-180 AP-1-bla reporter, EGF-induced, beta-lactamase ratio, 5 h; at 7.69 µM (top of the series) unless noted;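 note: ME-180 reporter cells stimulated with EGF at its EC50 level; % is set by controls: 0 for no effect and ±100 for the full control effect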
Outline: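 Titration-series screen for positive or negative modulators of EC50 EGF-induced signaling in ME-180 cells carrying an AP-1-driven beta-lactamase reporter. After 5 hours at 37 degrees Celsius, CCF4 460nm/530nm emission ratio gave %Activity; AC50 values derived.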

[3] = molecular target: Cytochrome P450 1A2 (Homo sapiens) (UniProt P05177); assay: p450-cyp1a2 (AID 410; calls by dose curve; note: potency is the fitted concentration of half-maximal effect;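 for activity change, negative = inhibition: -100% = full effect of reference inhibitor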); conditions: recombinant CYP1A2, luciferin-ME demethylation, luminescence; series mostly up to 11.4 µM
Outline: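 Luminescent readout of luciferin formed from Luciferin-ME by human CYP1A2; data normalized against complete inhibition by 57 uM furafylline. Enzyme 20nM, substrate 100uM at Km, 100mM KPO4 buffer, 60 min reaction at room temperature.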

[4] = Stat Signaling Pathway (AID 446); conditions: ME-180 SIE beta-lactamase reporter, IL-6 stimulated, 5 h; at 7.69 µM (top of the series) unless noted;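 note: ME-180 cervical cancer cells given 40 pM IL-6 alongside compound; SIE-controlled beta-lactamase reporter measured as 460/530 nm FRET emission ratio; % is set by controls: 0 for no effect and ±100 for the full control effect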
Outline: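 ME-180 cells carrying a SIE-driven beta-lactamase reporter are stimulated with 40 pM IL-6 for 5 h at 37C in the presence of compound. The 460/530 nm FRET substrate ratio is read after 2.5 h at RT. Data are normalised to 300 pM IL-6 and to 125 nM JAK inhibitor controls.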

[5] = molecular target: Glucocorticoid receptor (Homo sapiens) (UniProt P04150); assay: GR-GFP Redistribution (AID 450;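 active = compounds whose dose series gives a full or clear partial fitted curve of increased nuclear translocation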; note: potency is the fitted concentration of half-maximal effect); conditions: U2OS GR-GFP nuclear translocation, laser cytometry, 2 h
[6] = molecular target: Glucocorticoid receptor (Homo sapiens) (UniProt P04150); assay: GR-EFC Redistribution (AID 451; calls by dose curve; note: potency is the fitted concentration of half-maximal effect); conditions: CHO-K1 GR-EFC translocation, beta-gal luminescence, 2 h
Outline: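 Translocation of GR-ED fusion to nuclear EA restores b-gal, read by luminescence after 1 h room-temperature detection. Engineered CHO-K1 biosensor cells, 1,000/well, exposed 2 h at 37 C to titrations up to 46 uM final.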

[7] = molecular target: Mitogen-activated protein kinase 10 (Mus musculus) (UniProt Q61831); assay: JNK3 AlphaScreen Assay (AID 530); conditions: JNK3 lysate, c-Jun phosphorylation; series mostly up to 11.4 µM;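 note: kinase came from lysate of stimulated human HepG2 cells; signal reports phosphorylation of biotinylated GST-cJun 1-79 at Ser73 with 10 µM ATP; % is set by controls: 0 for no effect and ±100 for the full control effect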
Outline: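 Compound titrations were preincubated 15 minutes at room temperature with substrate, antibody and pre-activated JNK3-containing HepG2 lysate. Reactions were started with 10 uM ATP and stopped with EDTA-containing bead buffer for AlphaScreen detection.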

[8] = molecular target: 3',5'-cyclic-AMP phosphodiesterase 4B (Homo sapiens) (UniProt Q07343); assay: qHTS Assay for Inhibitors of PDE-IV (AID 607; active = well fitted activation curve with a large enough effect in the main read-out, with a control signal flat, not every such curve was filed as active; note: % of control where 0% means no effect); conditions: HEK293 ACTOne CNG channel cells, membrane potential fluorescence; series mostly up to 22.9 µM
Outline: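 HEK293 ACTOne cells with CNG channel (1000/well), endogenous PDE4; membrane potential dye, compounds up to 22.9 uM final. Fluorescence Ex 535/Em 590; RO 20-1724 (100 uM final) as reference.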

[9] = NFAT Signaling Pathway (AID 444); conditions: Jurkat NFAT-bla M1, carbachol, beta-lactamase ratio, 5 h; at 7.69 µM (top of the series) unless noted;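 note: carbachol stimulus at about its EC50 of 1 µM final; % is set by controls: 0 for no effect and ±100 for the full control effect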
Outline: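 Read-out: CCF4 FRET ratio (460 nm/530 nm) after 1 h RT dye loading, used for %activity and AC50 from titration series. Cells: Jurkat NFAT-β-lactamase/M1 line, treated with compound plus 1 uM carbachol for 5 h, 37 °C.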

[10] = molecular target: ATP-dependent 6-phosphofructokinase (Trypanosoma brucei brucei) (UniProt O15648); assay: qHTS Assay to Find Inhibitors of T. brucei phosphofructokinase: hit validation (AID 492961; active = well fitted curve in the direction sought with a large enough effect; an effect the other way counts as inactive or inconclusive); conditions: T. brucei PFK, ADP-Glo luminescence; series mostly up to 51.4 µM
Outline: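 ADP-Glo luminescence read-out of ADP formed by 1.25 nM PFK from 0.1 mM ATP and 0.5 mM F6P (TEA pH 8.0, 45 min, RT). Compounds titrated; activity normalized to no-enzyme and full-enzyme controls.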

[11] = qHTS profiling for inhibitors of Plasmodium falciparum proliferation (AID 504749; active = well fitted curve in the direction sought with a large enough effect; an effect the other way counts as inactive or inconclusive;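 note: 0% = DMSO vehicle and full inhibition = artemisinin control; nearly all actives have a fitted effect of over 60% in size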); conditions: P. falciparum in erythrocytes, SYBR Green DNA, 72 h, at 28.7 µM (top of the series)
Outline: (§1)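 Infected RBCs, 0.3% parasitemia/2.5% Hct final; cpd 72 h, 37 C, 5% CO2; lysis buffer with saponin/triton/SYBR Green I, o/n RT dark; FI 485/535; norm. to artemisinin (0.29 uM) and DMSO.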

[12] = test system: CP192; assay: as above; conditions: P. falciparum in erythrocytes, SYBR Green DNA, 72 h; series mostly up to 28.7 µM
Outline: as §1

[13] = test system: CP203; assay: as above; conditions: P. falciparum in erythrocytes, SYBR Green DNA, 72 h; series mostly up to 28.7 µM
Outline: as §1

[14] = test system: W2; assay: as above; conditions: P. falciparum in erythrocytes, SYBR Green DNA, 72 h; series mostly up to 28.7 µM
Outline: as §1

[15] = molecular target: Cytochrome P450 3A4 (Homo sapiens) (UniProt P08684); assay: qHTS Assay for Activators of Cytochrome P450 3A4 (AID 885; active = well fitted curve in the direction sought with a large enough effect; an effect the other way counts as inactive or inconclusive; note: nearly all actives have a fitted effect of over 65% in size); conditions: recombinant CYP3A4, Luciferin-PPXE luminescence, 60 min; series mostly up to 11.4 µM
Outline: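 Human CYP3A4 (20 nM) with Luciferin-PPXE at 25 uM (its KM) in 200 mM KPO4; 10 min compound preincubation, then NADPH regeneration and 60 min reaction at RT. Luciferin read by luminescence; normalized to 57 uM ketoconazole full inhibition.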

[16] = molecular target: Cytochrome P450 2C9 (Homo sapiens) (UniProt P11712); assay: qHTS Assay for Inhibitors and Substrates of Cytochrome P450 2C9 (AID 883; active = well fitted curve in the direction sought with a large enough effect; an effect the other way counts as inactive or inconclusive; note: potency is the fitted concentration of half-maximal effect; nearly all actives have a fitted effect of over 60% in size); conditions: recombinant CYP2C9, luciferin-H luminescence, 60 min; series mostly up to 11.4 µM
Outline: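 Luminescent read-out of deoxyluciferin hydroxylation, normalized to 57uM sulphaphenazole (AC100). Reaction: 10nM enzyme, 100uM Luciferin-H (equal to KM), 25mM KPO4, 10 min compound preincubation, then 60 min with NADPH regeneration, both at 37C.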

[17] = molecular target: Cytochrome P450 3A4 (Homo sapiens) (UniProt P08684); assay: qHTS Assay for Inhibitors and Substrates of Cytochrome P450 3A4 (AID 884; active = well fitted curve in the direction sought with a large enough effect; an effect the other way counts as inactive or inconclusive; note: potency is the fitted concentration of half-maximal effect; nearly all actives have a fitted effect of over 50% in size); conditions: recombinant CYP3A4, Luciferin-PPXE luminescence; series mostly up to 57.1 µM
Outline: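 20 nM human CYP3A4 with 25 uM Luciferin-PPXE (at KM) in 200 mM KPO4, preincubated 10 min with compound; NADPH regeneration started a 60 min RT reaction. Luciferin detected by luminescence, normalized to 57 uM ketoconazole as full inhibition.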

[18] = molecular target: Cytochrome P450 2C19 (Homo sapiens) (UniProt P33261); assay: qHTS Assay for Inhibitors and Substrates of Cytochrome P450 2C19 (AID 899; active = well fitted curve in the direction sought with a large enough effect; an effect the other way counts as inactive or inconclusive; note: potency is the fitted concentration of half-maximal effect; nearly all actives have a fitted effect of over 60% in size); conditions: recombinant CYP2C19, luciferin-H EGE luminescence; series mostly up to 11.4 µM
Outline: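 Luminescence readout of luciferin formed from 10uM Luciferin-H EGE (KM level) by 5 nM CYP2C19 in 50mM KPO4. 60 min NADPH-driven reaction at 37C after 10 min compound preincubation; data scaled to 57uM ketoconazole inhibition.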

[19] = molecular target: Cytochrome P450 2D6 (Homo sapiens) (UniProt P10635); assay: qHTS Assay for Inhibitors and Substrates of Cytochrome P450 2D6 (AID 891; active = well fitted curve in the direction sought with a large enough effect; an effect the other way counts as inactive or inconclusive; note: potency is the fitted concentration of half-maximal effect; nearly all actives have a fitted effect of over 60% in size); conditions: recombinant CYP2D6, luciferin-ME EGE luminescence; series mostly up to 11.4 µM
Outline: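 Human CYP2D6 (5 nM) with 30 uM Luciferin-ME EGE (at Km) in 100 mM KPO4, compound preincubated 10 min, then NADPH regeneration system for 60 min at room temperature. Luciferin read by luminescence; normalized to 1.43 uM quinidine.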

[20] = qHTS Assay for Identification of Small Molecule Agonists for Hypoxia Response Element Signaling Pathway (AID 914; active = well fitted activation curve with a large enough effect in the signal ratio, with a control signal flat, not every such curve was filed as active; the % refers to the signal ratio; note: % of control where 0% means no effect); conditions: ME-180 (cervical carcinoma) HRE-bla reporter, beta-lactamase ratio, CoCl2, 17 h; activation: stronger effect = higher value
Outline: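 Positive modulation of EC50 CoCl2-induced hypoxia response element signaling is measured in ME-180 cells with a beta-lactamase reporter. Compounds are titrated, incubation runs 17 hours, and %Activity derives from the blue/green ratio.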

Chain of Glucocorticoid receptor (Homo sapiens) (P04150 whole entry, looked up, the tested form may be a part): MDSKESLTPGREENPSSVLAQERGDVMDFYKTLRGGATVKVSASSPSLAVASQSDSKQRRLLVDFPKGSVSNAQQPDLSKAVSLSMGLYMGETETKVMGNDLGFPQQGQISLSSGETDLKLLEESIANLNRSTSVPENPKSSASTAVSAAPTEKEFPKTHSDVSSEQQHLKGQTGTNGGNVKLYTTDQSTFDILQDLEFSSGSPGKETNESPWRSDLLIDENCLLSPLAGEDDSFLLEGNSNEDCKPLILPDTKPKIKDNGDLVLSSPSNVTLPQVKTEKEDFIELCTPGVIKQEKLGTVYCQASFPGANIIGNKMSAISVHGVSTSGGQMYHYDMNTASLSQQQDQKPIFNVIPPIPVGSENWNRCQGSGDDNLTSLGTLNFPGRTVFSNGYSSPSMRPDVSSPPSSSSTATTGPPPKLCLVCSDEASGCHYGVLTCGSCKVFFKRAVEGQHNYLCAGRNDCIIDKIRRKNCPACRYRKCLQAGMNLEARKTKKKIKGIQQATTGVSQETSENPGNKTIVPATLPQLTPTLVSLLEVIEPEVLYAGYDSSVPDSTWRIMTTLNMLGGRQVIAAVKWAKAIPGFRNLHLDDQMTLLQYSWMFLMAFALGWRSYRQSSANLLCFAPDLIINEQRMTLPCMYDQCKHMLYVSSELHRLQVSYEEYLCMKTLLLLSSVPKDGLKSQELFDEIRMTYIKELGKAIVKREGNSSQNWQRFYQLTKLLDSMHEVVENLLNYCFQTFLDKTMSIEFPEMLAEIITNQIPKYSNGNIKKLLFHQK
Chain of Cytochrome P450 3A4 (Homo sapiens) (P08684 whole entry, looked up): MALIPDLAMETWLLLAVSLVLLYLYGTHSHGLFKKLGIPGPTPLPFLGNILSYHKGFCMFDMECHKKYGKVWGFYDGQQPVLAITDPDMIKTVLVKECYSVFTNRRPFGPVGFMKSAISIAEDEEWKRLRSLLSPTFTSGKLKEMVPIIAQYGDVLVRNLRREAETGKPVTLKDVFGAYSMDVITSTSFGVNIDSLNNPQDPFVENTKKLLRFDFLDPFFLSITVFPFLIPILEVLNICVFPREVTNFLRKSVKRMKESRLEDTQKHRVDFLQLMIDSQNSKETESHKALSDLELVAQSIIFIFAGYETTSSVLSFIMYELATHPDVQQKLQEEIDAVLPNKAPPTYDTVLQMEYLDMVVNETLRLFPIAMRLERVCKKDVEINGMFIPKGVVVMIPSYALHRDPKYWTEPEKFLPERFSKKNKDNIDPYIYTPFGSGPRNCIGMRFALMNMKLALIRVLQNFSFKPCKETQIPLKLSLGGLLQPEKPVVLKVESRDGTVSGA
Chain of Cytochrome P450 2C9 (Homo sapiens) (P11712 whole entry, looked up): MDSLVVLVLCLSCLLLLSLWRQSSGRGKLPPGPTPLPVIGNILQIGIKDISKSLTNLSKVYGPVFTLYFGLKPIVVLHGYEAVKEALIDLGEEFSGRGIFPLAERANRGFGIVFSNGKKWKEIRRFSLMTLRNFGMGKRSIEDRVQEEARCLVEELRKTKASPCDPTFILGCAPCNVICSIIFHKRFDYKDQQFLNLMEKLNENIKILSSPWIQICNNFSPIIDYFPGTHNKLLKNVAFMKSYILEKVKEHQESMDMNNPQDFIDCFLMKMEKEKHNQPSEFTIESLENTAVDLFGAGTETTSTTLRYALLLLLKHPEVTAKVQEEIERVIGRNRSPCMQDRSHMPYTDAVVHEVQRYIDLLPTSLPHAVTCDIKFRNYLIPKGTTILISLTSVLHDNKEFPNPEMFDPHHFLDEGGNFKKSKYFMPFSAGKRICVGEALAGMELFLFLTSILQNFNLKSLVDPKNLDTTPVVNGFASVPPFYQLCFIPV
Chain of 3',5'-cyclic-AMP phosphodiesterase 4B (Homo sapiens) (Q07343 whole entry, looked up): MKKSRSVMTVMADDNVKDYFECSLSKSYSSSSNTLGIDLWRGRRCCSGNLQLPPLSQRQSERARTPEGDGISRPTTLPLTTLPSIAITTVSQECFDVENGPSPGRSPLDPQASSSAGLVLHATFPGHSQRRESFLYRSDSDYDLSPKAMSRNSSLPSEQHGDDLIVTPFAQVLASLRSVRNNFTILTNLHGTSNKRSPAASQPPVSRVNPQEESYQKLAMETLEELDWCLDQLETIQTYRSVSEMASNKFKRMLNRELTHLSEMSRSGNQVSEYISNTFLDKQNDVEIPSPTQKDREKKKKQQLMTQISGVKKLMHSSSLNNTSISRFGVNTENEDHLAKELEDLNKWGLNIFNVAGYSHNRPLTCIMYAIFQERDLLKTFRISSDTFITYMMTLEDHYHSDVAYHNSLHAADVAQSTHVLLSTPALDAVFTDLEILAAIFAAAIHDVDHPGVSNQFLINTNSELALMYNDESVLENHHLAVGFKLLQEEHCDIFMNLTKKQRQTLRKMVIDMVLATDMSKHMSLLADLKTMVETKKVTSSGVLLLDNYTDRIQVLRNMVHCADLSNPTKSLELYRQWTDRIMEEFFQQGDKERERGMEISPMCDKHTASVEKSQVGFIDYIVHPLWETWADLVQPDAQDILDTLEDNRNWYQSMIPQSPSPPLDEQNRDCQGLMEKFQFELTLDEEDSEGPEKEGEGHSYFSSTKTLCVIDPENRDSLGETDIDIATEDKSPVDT
Chain of Lysosomal acid glucosylceramidase (Homo sapiens) (P04062 whole entry, looked up): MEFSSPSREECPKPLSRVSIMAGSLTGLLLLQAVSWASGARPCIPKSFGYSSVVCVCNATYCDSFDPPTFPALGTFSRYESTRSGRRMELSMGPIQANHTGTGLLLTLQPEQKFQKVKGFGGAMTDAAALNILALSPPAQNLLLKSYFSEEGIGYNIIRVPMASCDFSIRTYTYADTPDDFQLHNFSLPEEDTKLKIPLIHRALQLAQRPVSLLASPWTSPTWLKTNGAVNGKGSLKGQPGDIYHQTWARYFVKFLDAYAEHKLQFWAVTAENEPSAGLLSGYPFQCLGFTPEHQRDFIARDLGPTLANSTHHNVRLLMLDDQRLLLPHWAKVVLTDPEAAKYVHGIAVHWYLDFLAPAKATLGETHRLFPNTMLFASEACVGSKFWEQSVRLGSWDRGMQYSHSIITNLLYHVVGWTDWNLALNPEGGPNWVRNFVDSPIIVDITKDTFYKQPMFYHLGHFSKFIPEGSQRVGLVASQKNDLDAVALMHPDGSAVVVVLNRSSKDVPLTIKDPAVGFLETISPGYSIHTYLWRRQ
Chain of Cytochrome P450 1A2 (Homo sapiens) (P05177 whole entry, looked up): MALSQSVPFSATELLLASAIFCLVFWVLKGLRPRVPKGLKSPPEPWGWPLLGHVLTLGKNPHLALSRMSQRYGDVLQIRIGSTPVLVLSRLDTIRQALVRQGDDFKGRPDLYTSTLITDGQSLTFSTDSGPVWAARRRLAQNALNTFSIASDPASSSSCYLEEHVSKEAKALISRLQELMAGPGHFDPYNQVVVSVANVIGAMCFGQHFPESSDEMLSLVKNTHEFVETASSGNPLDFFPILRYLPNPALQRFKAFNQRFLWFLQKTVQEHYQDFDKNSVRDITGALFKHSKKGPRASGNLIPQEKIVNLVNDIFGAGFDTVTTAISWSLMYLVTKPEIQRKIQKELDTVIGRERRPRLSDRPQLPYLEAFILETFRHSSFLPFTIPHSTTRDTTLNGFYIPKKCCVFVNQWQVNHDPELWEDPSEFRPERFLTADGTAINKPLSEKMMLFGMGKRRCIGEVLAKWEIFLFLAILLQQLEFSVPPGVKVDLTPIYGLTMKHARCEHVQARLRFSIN
Chain of Cytochrome P450 2C19 (Homo sapiens) (P33261 whole entry, looked up): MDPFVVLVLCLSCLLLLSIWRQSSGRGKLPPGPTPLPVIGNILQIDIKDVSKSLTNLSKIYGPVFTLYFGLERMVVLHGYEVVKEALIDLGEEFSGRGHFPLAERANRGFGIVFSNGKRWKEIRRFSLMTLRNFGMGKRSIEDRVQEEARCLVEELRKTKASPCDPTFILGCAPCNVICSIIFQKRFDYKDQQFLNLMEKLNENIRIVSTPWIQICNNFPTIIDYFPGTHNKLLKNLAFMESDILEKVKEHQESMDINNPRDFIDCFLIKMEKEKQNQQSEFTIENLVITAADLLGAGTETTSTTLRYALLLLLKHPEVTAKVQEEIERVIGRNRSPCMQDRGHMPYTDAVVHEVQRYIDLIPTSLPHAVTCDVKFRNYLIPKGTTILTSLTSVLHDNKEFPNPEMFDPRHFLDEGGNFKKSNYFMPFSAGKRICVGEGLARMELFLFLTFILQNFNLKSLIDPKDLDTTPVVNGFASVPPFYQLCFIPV
Chain of ATP-dependent 6-phosphofructokinase (Trypanosoma brucei brucei) (O15648 whole entry, looked up): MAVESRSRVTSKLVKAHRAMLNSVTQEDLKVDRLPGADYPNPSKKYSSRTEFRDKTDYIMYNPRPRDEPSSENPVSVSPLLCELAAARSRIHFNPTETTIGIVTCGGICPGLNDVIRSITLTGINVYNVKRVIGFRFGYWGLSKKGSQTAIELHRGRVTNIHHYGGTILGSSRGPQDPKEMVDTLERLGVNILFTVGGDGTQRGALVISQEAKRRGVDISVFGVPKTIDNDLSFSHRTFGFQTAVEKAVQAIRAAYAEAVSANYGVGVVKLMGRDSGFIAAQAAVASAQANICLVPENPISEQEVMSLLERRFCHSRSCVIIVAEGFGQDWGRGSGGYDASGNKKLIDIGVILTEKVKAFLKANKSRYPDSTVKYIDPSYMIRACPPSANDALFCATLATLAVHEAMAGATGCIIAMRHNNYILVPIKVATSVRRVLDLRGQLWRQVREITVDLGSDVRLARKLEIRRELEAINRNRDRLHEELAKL

CN(C)Cc1ccc(-c2cc3onc(-c4ccccc4)c3c(=O)n2C)cc1
inactive: Potency [1] > 11.4 µM | activity change, negative = inhibition [2] 12.1% | Potency [3] | activity, negative = inhibition [4] -3.19% | Potency [5] > 46 µM | Potency [6] > 9.22 µM | Potency [7] | Potency [8]

O=C(O)/C=C\C(=O)N1Cc2cc3ccccc3nc2C1
inactive: Potency [1] > 11.4 µM | activity change, negative = inhibition [2] 6.48% | Potency [3] | activity, negative = inhibition [4] 12.1% | Potency [5] > 46 µM | Potency [6] > 9.22 µM | Potency [7] | Potency [8]

CC1(C)[C@@H]2CC[C@]1(C)[C@@H](OC(=O)CSC#N)C2
inactive: Potency [1] > 11.4 µM | activity change, negative = inhibition [2] -4% | activity change, negative = inhibition [3] -18.3% [at 2.29 µM] | activity change, negative = inhibition [9] 18.3% | Potency [7] | Potency [8] | outcome [10] | activity, negative = inhibition ([11]; parasite line A) -6.1% | activity, negative = inhibition ([11]; parasite line B) -5.42% | Potency [12] | Potency [13] | Potency [14]

C[N+](C)(C)[C@H](Cc1c[nH]c(=S)[nH]1)C(=O)O
inactive: Potency [1] > 11.4 µM | activity change, negative = inhibition [2] 4.67% | Potency [3] | activity, negative = inhibition [4] 9.57% | Potency [5] > 46 µM | Potency [6] > 9.22 µM | Potency [7] | Potency [8]

N#CCCn1c(=O)c(-c2ccccc2)nc2cnc(OCc3ccccc3)nc21
active: Potency [3] 3.16 µM
inactive: Potency [1] > 11.4 µM | activity change, negative = inhibition [2] -17.7% | activity, negative = inhibition [4] -1.68% | Potency [5] > 9.22 µM | Potency [6] > 46 µM | Potency [7] | Potency [8] | Potency [15]

Oc1ccc2ccccc2c1/C=C\c1ccc2c(Br)cc(Br)c(O)c2n1
inactive: Potency [1] > 11.4 µM | activity change, negative = inhibition [2] -7.49% | activity, negative = inhibition [4] 1.04% | Potency [5] > 46 µM | Potency [6] > 9.22 µM | Potency [7] | Potency [8]
active: Potency [3] 3.98 µM | Potency [16] 2.51 µM

Cc1ccc(C2=Nc3ccccc3S[C@@H](c3cccc([N+](=O)[O-])c3)C2)cc1
active: Potency [3] 2 µM | Potency [17] 3.98 µM | Potency [18] 3.98 µM
inactive: Potency [1] > 11.4 µM | activity change, negative = inhibition [2] -7.9% | activity, negative = inhibition [4] -8.15% | Potency [5] > 46 µM | Potency [6] > 9.22 µM | Potency [7] | Potency [8] | Potency [15]

CN(C)CC(C)(C)CN1c2ccccc2Sc2ccccc21
inactive: Potency [1] > 11.4 µM | activity change, negative = inhibition [2] 24% | Potency [3] | activity, negative = inhibition [4] 0.898% | Potency [5] > 46 µM | Potency [6] > 9.22 µM | Potency [7] | Potency [8] | Potency [15]
active: Potency [19] 0.199 µM

Cc1c2cccc(Sc3ccccc3)c2c2c3c(cccc13)[S+](c1ccccc1)C2 (stereo unspecified)
inactive: Potency [1] > 11.4 µM | activity change, negative = inhibition [2] -7.04% | activity change, negative = inhibition [3] -17.3% [at 2.29 µM] | activity, negative = inhibition [4] 2.31% | Potency [5] > 46 µM | Potency [6] > 9.22 µM | Potency [7] | Potency [8] | Potency [15] | activation [20] -19.6%
active: Potency [16] 2.51 µM | Potency [18] 0.0631 µM

O=C(O)/C=C\C(=O)Nc1cccc2c1-c1ccccc1C2=O
inactive: Potency [1] > 11.4 µM | activity change, negative = inhibition [2] -2.3% | activity, negative = inhibition [4] -4.51% | Potency [5] > 46 µM | Potency [6] > 9.22 µM | Potency [7] | Potency [8]
active: Potency [3] 2.51 µM

Nc1ncnc2c1ncn2[C@H]1O[C@@H](C(=O)O)[C@@H](O)[C@H]1O
inactive: Potency [1] > 11.4 µM | activity change, negative = inhibition [2] 17.5% | Potency [3] | activity, negative = inhibition [4] 6.21% | Potency [5] > 46 µM | Potency [6] > 9.22 µM | Potency [7] | Potency [8]

Cc1ccc(C2=C(Cl)C(=O)C(c3ccc(C)cc3)=C(Cl)C2=O)cc1
inactive: Potency [1] > 11.4 µM | activity change, negative = inhibition [2] 4.65% | activity change, negative = inhibition [3] -16.9% [at 2.29 µM] | activity, negative = inhibition [4] -13.6% | Potency [5] > 46 µM | Potency [6] > 9.22 µM | Potency [7] | Potency [8]
active: Potency [16] 1.58 µM

N[C@@H](CC1=CS(=O)(=O)c2ccc(Cl)cc21)C(=O)O
inactive: Potency [1] > 11.4 µM | activity change, negative = inhibition [2] -5.74% | activity, negative = inhibition [4] -1.77% | Potency [5] > 46 µM | Potency [6] > 9.22 µM | Potency [7] | Potency [8] | Potency [15]
active: Potency [3] 0.398 µM
